Assay outcomes deposited in PubChem by National Center for Advancing Translational Sciences (NCATS).
HT1080 IDH1KD tx – kills HT-1080 cells with IDH1 knockdown. HT-1080 IDH1 knockdown viability, ATP luminescence, 48 h. Potency, µM (top dose mostly 46.1 µM), hits mostly cytotoxic. 360,000 tested, 2% active
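Using the IDH1-knockdown HT-1080 line run in the same batch and compound series as the NT line, viability after 48 h at 37 °C was determined by CellTiter-Glo luminescence and expressed as % activity.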
IL-1B inflam inh – inflammasome signaling inhibition, IL-1 beta readout; THP-1 LPS/ATP IL-1B secretion, AlphaLISA, 16 h; hits give low values; activity change, % at 57.5 µM; 360,000 tested, 4.7% active; in the data active = activity change below about -50%; inconclusive = mostly about -30% to -49%
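Secreted IL-1B measured by AlphaLISA bead assay after 16 h compound exposure of THP-1 cells; compounds (final up to 57.5 uM) added 1 h before LPS (250 ng/mL) and ATP (1.25 mM) stimulation; lower signal means less secretion.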
TDP1 cell CPT – DT40-hTDP1 cell growth loss with CPT; 420,000 tested, 12% active; AID 686979; chicken DT40 Tdp1-/-;hTDP1 cells + 20 nM CPT, ATP luminescence, 48 h; Potency, µM (highest dose often 46.2 µM), usual class: inhibitors; note: nearly all actives have a fitted effect of over 55% in size
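Cell growth measured by CellTiter-Glo luminescence after a minimum 48 h, 37 C compound exposure with 20 nM CPT in Tdp1-knockout DT40 cells stably expressing hTDP1, seeded 400/well; qHTS titration format.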
TDP1 cell noCPT – qHTS for Inhibitors of human tyrosyl-DNA phosphodiesterase 1 (TDP1): qHTS in cells in absence of CPT; DT40 Tdp1-/- hTDP1 cells, no CPT, ATP luminescence, 48 h; Potency, µM (titrated, usually from 46.2 µM), usual class: inhibitors; 420,000 tested, 15% active; AID 686978, 2013; note: nearly all actives have a fitted effect of over 55% in size
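Camptothecin absent (DMSO only). Human TDP1-complemented DT40 knockout cells, 400 cells/well, 37 °C for minimum 48 hr; ATP measured via CellTiter-Glo, 30 min dark incubation, luminescence.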
HT1080NT lethal – kills 2HG-producing HT-1080-NT fibrosarcoma cells. HT-1080-NT fibrosarcoma viability, CellTiter-Glo ATP luminescence, 48 h. 360,000 tested, 1.6% active. AID 686970. Potency, µM (doses to about 46.1 µM), hits mostly cytotoxic;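 note: NT is the 2HG producing partner of a matched IDH1 knockdown line; nearly all actives have a fitted effect of over 55% in size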
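750 cells/well, RPMI + 5% FBS; 2 h settle, compound pin-transfer, 48 h at 37 degrees C. CellTiter-Glo 10 min RT, luminescence. Normalized to DMSO and media-only wells.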
Numbers stand for hits; – = inactive; ? = inconclusive; · = no result given; [ ] = dose if it differs, or a comment. This is a sample that favours compounds with a hit; in the whole collection about 19% have one here. Unless noted, calls come from the whole dose curve; as a rule, active = well fitted curve in the direction sought with a large enough effect; inconclusive = small, poorly fitted or top-dose-only effect, or another doubt; inactive = no such curve, though single readings can be large; an effect the other way counts as inactive or inconclusive.

SMILES | HT1080 IDH1KD tx | IL-1B inflam inh | TDP1 cell CPT | TDP1 cell noCPT | HT1080NT lethal
CC(=O)c1ccc(N(CC(=O)NC2CCS(=O)(=O)C2)S(=O)(=O)c2ccc(C)cc2)cc1 (stereo unspecified) | – | – | – | – | –
COc1ccc(NC(=O)CN(Cc2ccccc2)Cc2ccccc2)cc1S(N)(=O)=O | – | – | – | – | –
Cc1ccc(-n2c(=O)c3c(C)c(C(=O)N(C)C)sc3n(CC(=O)C(C)(C)C)c2=O)cc1C | · | · | – | – | ·
CCC(Cc1ccccc1)NC(=O)c1ccc2nc(N3CCC(C)CC3)sc2c1 (stereo unspecified) | · | · | 21µM | 10µM | ·
CCOC(=O)c1ccccc1NC(=O)CSc1ccc(-c2ccccn2)nn1 | – | – | 3.7µM | ? | –
CC(C)N(C)S(=O)(=O)c1ccc(Cl)c(C(=O)O)c1 | – | – | – | – | –
Cc1cc(NC(=O)CCC(=O)N(CC(=O)NC2CCCC2)c2ccc(C)c(F)c2)no1 | – | – | – | – | –
COCCCC1CCN(C(=O)c2cc(COc3cc(C)ccc3C)on2)CC1 | – | – | ? | ? | –
C=CCOc1ccc(C(=O)/C=C2/C(=O)Nc3ccccc32)cc1 | ? | -92 | 16µM | 13µM | ?
CCCCn1c(N)c(N(CC)C(=O)CSc2nnc(-c3ccco3)n2CC)c(=O)[nH]c1=O | – | – | – | – | –
CCCn1c2ccccc2c2nnc(SCC(=O)Nc3ncccn3)nc21 | – | – | 26µM | ? | –
CCOc1ccc(CNS(=O)(=O)c2ccc(-c3coc(C)n3)cc2)cc1OC | · | · | 7.3µM | 15µM | ·
CC(Oc1cc2oc(=O)c3c(c2cc1Cl)CCC3)C(=O)NCc1ccccn1 (stereo unspecified) | – | – | – | – | –
CC(=O)C1C(=O)C=C(c2cccs2)CC1c1ccccc1 (stereo unspecified) | – | – | – | ? | –
Cc1ccc(SCCc2cc[n+](CC(=O)c3ccccc3)cc2)cc1 | – | -150.8 | 16.4µM | 16.4µM | –
Cc1cc(F)ccc1C(O)c1ncc(-c2ccccc2C(F)(F)F)[nH]1 (stereo unspecified) | – | – | – | – | –
CC1=C(NCCc2ccccc2)CCC1=O | – | – | 21µM | 21µM | –
O=C(Nc1ccccc1F)c1ccc(OCc2ccccc2)cc1 | – | – | – | – | –
Cc1nnnn1/C(=C\c1ccccc1)C(=O)OCC(=O)NC1CCCCC1 | 18µM | -103 | 13µM | 15µM | ?
COc1ccc(N2C(=O)C(CN3CCN(C)CC3)C2c2ccccc2)cc1 (stereo unspecified) | – | – | – | – | –
CCC(C)C(CO)NCCCn1cnc2c(OC)ncnc21 (stereo unspecified) | – | – | – | – | ?
COc1ccc(N(Cc2cc3cc(OC)ccc3[nH]c2=O)S(=O)(=O)c2ccc(NC(C)=O)cc2)cc1 | · | – | 16µM | 8.2µM | ·
Cc1nnc(N2CCCC(C(=O)Nc3cccc(C(F)(F)F)c3)C2)c2nn(-c3ccccc3)c(C)c12 (stereo unspecified) | · | · | ? | 21µM | ·
COC(=O)[C@H]1C[C@H](OC(=O)NC2CCCC2)[C@@]2(O)CN(S(=O)(=O)c3ccc(C)cc3)CC2[C@H]1C(=O)OC (stereo partly specified) | – | – | – | – | –
CN1C(=O)CSC1=NC12CC3CC(CC(C3)C1)C2 | – | – | – | ? | –
SMILES | HT1080 IDH1KD tx | IL-1B inflam inh | TDP1 cell CPT | TDP1 cell noCPT | HT1080NT lethal
Cc1cc(C)n(-c2cc(N3CCN(S(=O)(=O)c4ccc(C)c(C)c4)CC3)ccc2[N+](=O)[O-])n1 | – | – | 21µM | ? | –
C=C[C@H](CC(C)C)N(Cc1ccccc1)S(=O)(=O)N(Cc1ccccc1)[C@@H](C=C)CC(C)C | – | – | 13µM | 15µM | –
CCOC(=O)N1CCN(C(=O)C2CCN(S(=O)(=O)N3CCC4(CC3)OCCO4)CC2)CC1 | – | – | – | – | –
CCc1c(C)nc2ncnn2c1N1CCCC(C(=O)NCc2ccc3c(c2)OCO3)C1 (stereo unspecified) | – | – | ? | 21µM | –[9.24 µM]
COc1cccc(Cn2c3ccc(NC(=O)Cc4cc(OC)ccc4OC)cc3c(=O)n2C)c1 | ? | -78 | 12µM | 21µM | ?
COc1ccc(Nc2nc(N)nc(CSc3nnc(C)s3)n2)cc1 | – | – | – | – | –
CCc1nc2ccc(C(=O)N3CCN(c4ccc([N+](=O)[O-])cc4)CC3)cc2nc1CC | – | ? | 16µM | ? | ?
CCCOc1ccccc1/C=N/NC(=O)C1CC1 | – | – | – | – | –
COc1cc(-c2ccc(NC(C)=O)c(OC)c2)ccc1NC(C)=O | – | – | – | – | –
COCCCNC(=O)C1CCN(Cc2nc(-c3ccc(OC)c(OC)c3)oc2C)CC1 | · | · | – | – | ·
O=c1c(-c2ccc(F)cc2)nc2cncnc2n1Cc1ccc(F)cc1 | · | · | – | – | ·
Cc1cc(C)c(C)c(S(=O)(=O)NCc2ccncc2)c1C | ? | – | 21µM | 13µM | –
COc1ccc(COC(=O)c2ccc(C)c(S(=O)(=O)N3CCOCC3)c2)cc1F | – | ? | – | – | –
COCCN(CC1CCCN(C2Cc3ccccc3C2)C1)C(=O)CCC(N)=O (stereo unspecified) | – | -52 | – | ? | –
COc1ccc(CCC(=O)Nc2ccc(Cl)c(S(=O)(=O)N3CCCC3)c2)cc1 | ? | – | 20.6µM | ? | ?
COc1ccc(C(=O)N2CCC(c3nc(-c4ccc(S(=O)(=O)N5CCCC5)cc4)no3)CC2)cc1 | · | · | 23µM | 21µM | ·
O=C(CSc1oc(-c2ccc(F)cc2)nc1S(=O)(=O)c1ccccc1)c1ccc(Cl)cc1 | · | · | 10.3µM | 9.2µM | ·
CCn1c(=O)cc(OCC(=O)Nc2cc(OC)c(OC)c(OC)c2)c2ccccc21 | · | · | 15µM | ? | ·
COc1cc(CCC(=O)OCC(=O)N(CCC#N)c2ccccc2)cc(OC)c1OC | – | – | – | – | –
CCc1nc2ccccc2c(C(=O)Nc2cccc(C)c2)c1C | ? | – | ? | ? | –
C[C@H](NC(=O)C1CCN(S(=O)(=O)c2ccccc2)CC1)C(=O)NCc1ccc(F)cc1 | – | – | – | – | –
O=C(c1ccccn1)N1CC=C(c2ccccc2)CC1 | – | – | – | – | –
NC(N)=NC(N)=Nc1ccc(O)cc1 | – | – | – | – | –
Cc1cccc2sc(N(Cc3cccnc3)C(=O)COc3ccccc3)nc12 | · | · | – | – | ·
CCCOc1ccc(-c2csc(NC(=O)CN3C(=O)CCC3=O)n2)cc1 | – | – | – | – | –
SMILES | HT1080 IDH1KD tx | IL-1B inflam inh | TDP1 cell CPT | TDP1 cell noCPT | HT1080NT lethal
N#CCC(=O)Nc1ccc(C(=O)Nc2cccnc2)cc1 | – | – | – | – | –
COc1ccc(OC)c(CCNC(=O)Cn2ccc3cc(S(=O)(=O)N4CCCCC4)ccc32)c1 | · | · | ? | 7.3µM | ·
O=C(NCc1ccco1)c1cc([N+](=O)[O-])ccc1N1CCCCC1 | – | – | 16µM | ? | –
CC1(C(=O)Nc2ccc3c(c2)OCCO3)CCN1C(=O)CC1CCCC1 (stereo unspecified) | – | – | ? | ? | –
CC(C)CC(=O)NC(c1ccccc1)c1c(O)ccc2ccccc12 (stereo unspecified) | – | -80 | ? | ? | –
O=C1CSc2ccc(C(=O)Nc3cccc(S(=O)(=O)Nc4ccc(Br)cc4)c3)cc2N1 | · | ? | 18.4µM | 8.2µM | ·
Cc1ccc(CNC(=O)c2cnn3c(C)c(Cc4c(F)cccc4Cl)c(C)nc23)cc1 | · | · | 15µM | ? | ·
Cc1ccc2nc(Nc3nc(-c4ccccc4)cc(=O)[nH]3)nc(C)c2c1 | – | ? | 13µM | 8.2µM | –
